# From the supplement of paper PMC6555819
# How the values were obtained:
# Experiment in all cases: PBM binding z-score (relative to random genomic background probes); higher = stronger binding; sequences stand for … in GC…GCGATTGACAGCGTAGAATGAAGG
# [1] = test system: FXR:RXRa (NR concentration 270 nM, RXRa partner concentration 90 nM)
# How it was run: (§1)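 Binding buffer was PBS pH 7.4 with 2% milk, 0.02% Triton X-100, 1 mM DTT, 0.2 mg/mL BSA and 0.4 mg/ml salmon testes DNA. In it, ligand-free nuclear receptor dimers were incubated 1 h on custom Agilent 4×180K protein-binding microarrays carrying double-stranded probes. Antibodies against each partner (one per run) detected binding, and z-scores were calculated against random background probes after regression normalization of scanned fluorescence.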
# [2] = test system: LXRa:RXRa (NR concentration 270 nM, RXRa partner concentration 90 nM)
# How it was run: as §1
# [3] = test system: LXRa homodimer (NR concentration 270 nM)
# How it was run: as §1
# [4] = test system: LXRb:RXRa (NR concentration 270 nM, RXRa partner concentration 90 nM)
# How it was run: as §1
# [5] = test system: PPARa:RXRa (NR concentration 270 nM, RXRa partner concentration 90 nM)
# How it was run: as §1
# [6] = test system: PPARg:RXRa (NR concentration 180 nM, RXRa partner concentration 90 nM)
# How it was run: as §1
# [7] = test system: PPARg:RXRa 270nM:90nM, anti-RXR (NR concentration 270 nM, RXRa partner concentration 90 nM)
# How it was run: as §1
# [8] = test system: PPARg:RXRa 30nM:10nM, anti-RXR (NR concentration 30 nM, RXRa partner concentration 10 nM)
# How it was run: as §1
# [9] = test system: PPARg:RXRa 90nM:30nM, anti-RXR (NR concentration 90 nM, RXRa partner concentration 30 nM)
# How it was run: as §1
# [10] = test system: PPARg:RXRa DBDmut IVT, anti-RXR (DBD mutation: RXRa K156A/R161A, NR concentration 270 nM, RXRa partner concentration 90 nM)
# How it was run: as §1
# [11] = test system: PPARg:RXRa IVT, anti-PPARg (NR concentration 270 nM, RXRa partner concentration 90 nM)
# How it was run: as §1
# [12] = test system: PPARg homodimer (NR concentration 180 nM)
# How it was run: as §1
# [13] = test system: PXR:RXRa (NR concentration 270 nM, RXRa partner concentration 90 nM)
# How it was run: as §1
# [14] = test system: PXR homodimer (NR concentration 270 nM)
# How it was run: as §1
# [15] = test system: RARa:RXR (NR concentration 270 nM, RXRa partner concentration 90 nM)
# How it was run: as §1
# [16] = test system: RARa homodimer (NR concentration 270 nM)
# How it was run: as §1
# [17] = test system: RARb:RXRa (NR concentration 270 nM, RXRa partner concentration 90 nM)
# How it was run: as §1
Sequence,PBM binding z-score [1],PBM binding z-score [2],PBM binding z-score [3],PBM binding z-score [4],PBM binding z-score [5],PBM binding z-score [6],PBM binding z-score [7],PBM binding z-score [8],PBM binding z-score [9],PBM binding z-score [10],PBM binding z-score [11],PBM binding z-score [12],PBM binding z-score [13],PBM binding z-score [14],PBM binding z-score [15],PBM binding z-score [16],PBM binding z-score [17]
TCGAGTAGGTTACGGGGGGATTCAGGGATGAAGA,2.95,2.87,1.21,5.21,3.11,5.11,4.06,3.29,4.14,4.94,5.45,3.89,3.86,2.74,3.13,2.04,2.8
TCGAGTAGGTTACGGGGGCAATCAGGGATGAAGA,1.97,2.28,0.238,4.49,4.14,6.62,5.6,3.37,4.85,4.86,6.27,1.35,2.64,0.755,2.99,-0.0158,2.43
TCGAGTAGATTACGGGGGCATTCAGGGATGAAGA,1.41,1.87,0.702,4.05,2.53,1.06,2.64,2.04,2.12,2.06,2.81,0.745,2.52,1.38,2.08,0.218,1.37
CCTAGTAGGTTACGAGGGGGCATTCAGTGCGAAT,3.31,7.55,1.8,6.51,4.13,5.11,5.4,2.24,4.28,6.21,6.3,3.88,5.02,6.19,2.97,1.46,2.32
CCGAGTAGGTTACGAGGAGGCATTCAGTGCGAAT,-0.167,4.4,-0.319,0.864,1.26,0.943,1.25,-0.283,0.832,4.34,3.39,-0.438,0.196,-0.429,0.244,-0.663,0.685
CCGAGTCGGTTACGAGGGGGCATTCAGTGCGAAT,0.716,4.66,1.26,4.05,1.74,-0.00257,0.709,-0.212,0.329,0.193,0.806,0.506,2.86,5.49,1.77,0.0912,1.12
CCGAGTAGGTTACGAGGGGGCATTCTGTGCGAAT,2.88,7.2,1.77,6.24,3.38,2.22,3.46,0.457,2.35,4.91,4.3,2.19,4.42,1.05,3.12,0.262,2.01
TCCAGTAGGTTACGGGGGCATTCAGGGATGAAGA,3.09,3.47,1.18,5.7,4.68,7.15,6.28,5.22,6.53,5.86,6.84,2.22,3.68,1.9,3.51,0.616,2.97
CTATGTACGTTAAGGGGGTCATTCAGTTTGAAAG,4.34,4.93,2.68,6.5,5.53,3.31,5.19,3.25,4.57,3.42,5.2,3.11,5.68,9.08,5.5,1.37,3.45
TCGAGTAGGTTACGGGGGCATTCATGGATGAAGA,2.37,2.82,0.637,4.75,4.29,6.11,5.78,3.34,4.94,5.12,5.88,1.86,3.32,1.27,2.88,0.144,2.51
CCGATTAGGTTACGAGGGGGCATTCAGTGCGAAT,2.54,7.34,1.59,6.42,3.29,1.45,2.96,0.437,2.32,3.12,3.4,1.22,4.69,3.98,2.28,0.441,2.49
TCGAGTATGTTACGGGGGCATTCAGGGATGAAGA,2.26,2.6,0.591,4.72,2.9,1.94,3.22,2.44,3.35,2.87,3.97,0.827,2.87,1.12,2.43,0.107,2.01
CTATGTAGGTTAAGGGGGTGATTCAGTTTGAAAG,1.52,1.98,0.79,3.83,4.69,7.43,6.74,4.44,6.29,7.48,7.27,2.45,2.49,2.65,2.41,1.25,2.34
TCGAGTACGTTACGGGGGCATTCAGGGATGAAGA,2.24,1.79,-0.186,3.82,2.44,0.609,1.72,1.42,1.85,1.28,2.5,0.453,2.92,1.24,1.86,0.239,1.38
CCGAGTAGGTTAAGAGGGGGCATTCAGTGCGAAT,3.24,6.72,1.5,5.79,3.21,1.93,3.19,0.978,2.43,4.47,4.75,2.41,4.95,6.8,2.7,1.37,2.28
CCGAGTAGGTTTCGAGGGGGCATTCAGTGCGAAT,1.41,2.96,1.18,4.53,2.37,-0.183,1.67,0.107,1.44,2.27,2.41,1.58,3.09,5.29,1.88,0.558,1.28
CGATGTAGGTTAAGGGGGTCATTCAGTTTGAAAG,5.57,4.7,3.53,6.23,5.85,8.23,7.56,6.22,7.61,7.27,7.49,5.88,6.1,13.5,6.18,4.27,3.65
